A number with no mark means an inactive call. How the calls were made is not given here.

Pantothenate synthetase (Mycobacterium tuberculosis (strain ATCC 25618 / H37Rv)), sequence (P9WIL5 whole entry, looked up): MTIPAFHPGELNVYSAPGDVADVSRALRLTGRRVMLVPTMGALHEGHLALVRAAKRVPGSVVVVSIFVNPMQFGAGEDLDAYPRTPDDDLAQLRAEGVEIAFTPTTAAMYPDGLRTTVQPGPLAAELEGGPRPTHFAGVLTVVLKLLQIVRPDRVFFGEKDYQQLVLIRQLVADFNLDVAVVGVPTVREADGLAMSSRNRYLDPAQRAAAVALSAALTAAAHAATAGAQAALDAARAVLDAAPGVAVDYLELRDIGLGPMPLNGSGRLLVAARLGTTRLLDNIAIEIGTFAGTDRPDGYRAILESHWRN

The assay addresses Pantothenate synthetase (Mycobacterium tuberculosis (strain ATCC 25618 / H37Rv)) (UniProt P9WIL5). Put plainly: Coupled enzyme confirmation of inhibitors against recombinant Mtb PanC (AID 375).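 Further: 0% = full reaction with vehicle and 100% = no enzyme background.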 To be noted: coupled enzyme assay; at 10 µM, hits give high values.
One may read the inhibition as the change of the read-out against control, counted positive when it falls. In the case of `COCCN(CC(=O)Nc1ccccc1C)S(=O)(=O)c1ccc(S(=O)(=O)N2CCCC2)cc1`, the inhibition was 0%.
Next, `CSc1nc2ccc(Nc3nc(N4CCOCC4)nc(N4CCOCC4)n3)cc2s1`: 2%.
Then `O=C(Cn1ccc2ccccc2c1=O)NCCC(=O)N1CCN(C(=O)c2ccco2)CC1`, with 9%.
As to `CN(C(=O)c1cc2sccc2n1C)C1CCCCC1`, the inhibition was 6%.
Then `COc1cc(C2N=C(c3ccccc3)NO2)cc(Br)c1O` (stereo not given), with 4%.
As for `CCOC(=O)Cn1nnnc1CN(Cc1ccc(OC)cc1)Cc1cc2cc(C)ccc2[nH]c1=O`, the inhibition is 1%.
`Cc1cccc(NC(=O)C2CCCN(C(=O)Nc3ccccc3)C2)c1C` (stereo not given): the inhibition is 2%.
Next, `CCOc1ccc(OCC)c(NC(=O)CCCN2C(=O)c3cccnc3C2=O)c1`: 0%.
Then `C=CCOc1ccc(/C(O)=C2\C(=O)C(=O)N(CCOC)C2c2cccnc2)cc1` (stereo not given), with 0%.
Then `CCn1c(SCC(=O)Nc2nnc(C)s2)nnc1-c1ccncc1`, with 1%; and `COCc1cc(=O)[nH]c(Nc2nc3ccccc3o2)n1`, with 0%; and `Cc1ccc(NC(=O)CC2Nc3ccccc3NC2=O)cc1Cl` (stereo not given), with 0%.
In the case of `COc1cccc(NC(=O)CC2SC(=Nc3ccccc3)NC2=O)c1` (stereo not given), the inhibition is 0%.
Next, `C=CCNS(=O)(=O)c1ccc2nsnc2c1`: 0%; `CCOCCCNC(=O)CC1Oc2ccc(C)cc2NC1=O` (stereo not given): 0%.
Then `Cc1ccc2c(c1)C(N1CCCC1=O)CC(c1ccco1)N2` (stereo not given), with 0%.
Next, `Cc1cccc(NC(=O)CC2NC3CCCCC3NC2=O)c1` (stereo not given): 0%; `CCc1cc2ccc(C)cc2nc1SCC(=O)N1CCN(C(=O)c2ccco2)CC1`: 0%.
For `CC(=O)Nc1ccc(S(=O)(=O)N2CCC(c3nc4ccccc4[nH]3)CC2)cc1`, the inhibition is 0%.
Next, `O=C(Nc1ccc2c(c1)OCO2)c1ccc(Br)c(S(=O)(=O)N2CCCC2)c1`: 1%; `O=C(C1CCN(S(=O)(=O)c2cccc3cccnc23)CC1)N1CCN(C2CCCCC2)CC1`: 0%.
Then `OCC#CCSc1nnc(-c2ccccc2Br)o1`, with 0%; and `COc1cccc(-c2cc(C(=O)N3CCc4ccccc4C3)no2)c1`, with 10%.
Then `C/C=C/CSc1nc2c(c(=O)[nH]c(=O)n2C)n1Cc1ccc(C)cc1`, with 4%.
In the case of `CC(C)c1ccc(NC(=O)CCNS(=O)(=O)c2cccc3nonc23)cc1`, the inhibition was 0%.
Next, `CCOC(=O)c1cc2c(=O)n3ccccc3nc2n(Cc2ccccc2)c1=N`: 0%.
For `COC(=O)c1ccc(C2NC(C(=O)O)CS2)cc1` (stereo not given), the inhibition was 0%.
As for `COC(=O)c1ccccc1NC(=O)c1ccc(COc2ccccc2)o1`, the inhibition was 0%.
On to `Cc1cc(S(=O)(=O)n2cnc3ccccc32)c(C)cc1Cl`, for which the inhibition was 0%.
Next, `O=S(=O)(c1ccc(Oc2ccc(-c3nnco3)cc2)nc1)N1CCC(Cc2ccccc2)CC1`: 0%.
In the case of `CCCC(=O)Nc1ccc(C(=O)O)cc1NC(=O)CCC`, the inhibition is 0%.
Turning to `CN(C)S(=O)(=O)n1cnc(-c2ccccc2)c1-c1ccccc1`, the inhibition was 4%.
Then `CCOc1cccc(-c2nnc3sc(COc4ccc(OC)cc4)nn23)c1`, with 4%.
With `CCn1c(SCc2nc(-c3cccs3)no2)nnc1-c1c[nH]c2ccccc12`, the inhibition was 0%.
Then `CCOCCCNC(=O)c1cc2sc(Cl)cc2n1CC`, with 0%; and `CC(=N\O)/C(CN(C)C)=N/O`, with 0%.
Next, `CCN(CC(=O)Nc1ccc2c(c1)CCC2)Cc1nc2ccccc2c(=O)[nH]1`: 4%; `Cn1c(=O)c2ncn(CC(=O)NCCOc3ccccc3)c2n(C)c1=O`: 0%; `O=C1N(CCCCN2C(=O)C3(OCCO3)c3ccccc32)c2ccccc2C12OCCO2`: 0%.
On to `O=C(CSc1nnc2ncccn12)N1CCCCCC1`, for which the inhibition was 0%.

The values above are taken from PubChem BioAssay.
